# Assay results reported in PubChem BioAssay (EPA / NIEHS).
# The source made the active and inactive calls. Rule for the calls: active = hit-call score of the fitted dose curve at least 0.9, where 1 is the maximum; inactive = score below 0.9.
# What was measured:
# Settings in all cases: mRNA level, 48 h; actives raise or lower the signal
# [1] = read-out: DNA damage-inducible transcript 3 (DDIT3), DDIT3 (gene 1649); assay: LTEA_HepaRG_DDIT3: Life Technologies and Expression Analysis (LTEA) Assay for DNA damage-inducible transcript 3 (DDIT3) using HepaRG (AID 2283488)
# In short: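 HepaRG cells, 48 h after plating, exposed 48 h in serum-free induction medium to 8 half-log concentrations up to 100 uM in 0.5% DMSO, in duplicate. DDIT3 mRNA measured by TaqMan qRT-PCR, normalized to ACTB, GAPDH and POLR2A. Fitted bidirectionally against DMSO.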
# [2] = read-out: Pro-epidermal growth factor (Homo sapiens) (UniProt P01133); assay: LTEA_HepaRG_EGF: Life Technologies and Expression Analysis (LTEA) Assay for Epidermal growth factor (EGF) using HepaRG (AID 2283489)
# In short: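 Concentration-response mRNA assay: HepaRG cells dosed 48 h (max 100 uM, 0.5% DMSO), EGF measured by qRT-PCR and normalized to ACTB/GAPDH/POLR2A.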
# [3] = read-out: Early growth response protein 1 (EGR1) transcription factor, EGR1 (gene 1958); assay: LTEA_HepaRG_EGR1: Life Technologies and Expression Analysis (LTEA) Assay for Early growth response protein 1 (EGR1) transcription factor using HepaRG (AID 2283490)
# In short: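 Differentiated HepaRG cells in serum-free induction medium exposed 48 hours, duplicate, to 8 half-log concentrations up to 100 uM in 0.5% DMSO. EGR1 mRNA measured by TaqMan qRT-PCR, normalized to ACTB, GAPDH, POLR2A; bidirectional fit versus DMSO.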
# [4] = read-out: Ezrin (EZR), EZR (gene 7430); assay: LTEA_HepaRG_EZR: Life Technologies and Expression Analysis (LTEA) Assay for Ezrin (EZR) using HepaRG (AID 2283491)
# In short: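 Differentiated human HepaRG cells, 48 h after plating, were exposed in serum-free induction medium for 48 hours to eight half-log concentrations up to 100 uM in 0.5% DMSO. EZR mRNA was measured by TaqMan qRT-PCR, normalized to ACTB, GAPDH and POLR2A, and fitted bidirectionally against DMSO.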
# [5] = read-out: Cytochrome P450 3A7 (Homo sapiens) (UniProt P24462); assay: LTEA_HepaRG_CYP3A7: Life Technologies and Expression Analysis (LTEA) Assay for CYP3A7 using HepaRG (AID 2283492)
# In short: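 qRT-PCR of CYP3A7 in HepaRG lysates after 48 h treatment; concentration-response (8 points, max 100 uM) analysed bidirectionally relative to 0.5% DMSO controls.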
# [6] = read-out: CYP3A5 (gene 1577); assay: LTEA_HepaRG_CYP3A5: Life Technologies and Expression Analysis (LTEA) Assay for CYP3A5 using HepaRG (AID 2283493)
# In short: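 HepaRG cells, plated 48 h then in serum-free induction medium, dosed in duplicate for 48 h with eight half-log concentrations up to 100 uM in 0.5% DMSO. Gene mRNA by Fluidigm TaqMan qRT-PCR, normalized to ACTB, GAPDH, POLR2A.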
# [7] = read-out: Fatty Acid-Binding Protein 1 (FABP1), FABP1 (gene 2168); assay: LTEA_HepaRG_FABP1: Life Technologies and Expression Analysis (LTEA) Assay for Fatty Acid-Binding Protein 1 (FABP1) using HepaRG (AID 2283494)
# In short: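 Differentiated human HepaRG cells exposed 48 h in serum-free induction medium to eight half-log concentrations up to 100 uM (0.5% DMSO), duplicate. FABP1 mRNA by qRT-PCR, normalised to ACTB, GAPDH, POLR2A; bidirectional fitting against DMSO.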
# [8] = read-out: Cytochrome P450 4A22 (Homo sapiens) (UniProt Q5TCH4); assay: LTEA_HepaRG_CYP4A22: Life Technologies and Expression Analysis (LTEA) Assay for Cytochrome P450 4A22 (CYP4A22) using HepaRG (AID 2283495)
# In short: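 Concentration-response (8 points, max 100 uM, 0.5% DMSO) in human HepaRG liver cells after 48 h exposure. CYP4A22 mRNA by TaqMan qRT-PCR with housekeeping-gene normalization.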
# [9] = read-out: Cytochrome P450 7A1 (Homo sapiens) (UniProt P22680); assay: LTEA_HepaRG_CYP7A1: Life Technologies and Expression Analysis (LTEA) Assay for Cytochrome P450 7A1 (CYP7A1) using HepaRG (AID 2283496)
# In short: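 HepaRG cells plated 48 h, then switched to serum-free induction medium and exposed in duplicate for 48 h to 8-point half-log series from 100 uM in 0.5% DMSO. CYP7A1 mRNA by qRT-PCR (TaqMan), normalized to ACTB/GAPDH/POLR2A; bidirectional fit versus DMSO.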
# [10] = read-out: Glutathione S-Transferase (GSTA2), GSTA2 (gene 2939); assay: LTEA_HepaRG_GSTA2: Life Technologies and Expression Analysis (LTEA) Assay for Glutathione S-Transferase (GSTA2) using HepaRG (AID 2283497)
# In short: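 Differentiated human HepaRG cells were exposed in duplicate for 48 h in serum-free induction medium, 8 points from 100 uM top in half-log steps, 0.5% DMSO. GSTA2 mRNA was measured by TaqMan qRT-PCR, normalized to ACTB, GAPDH and POLR2A; bidirectional fit versus DMSO.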
# [11] = read-out: Glutamate-cysteine ligase catalytic (GCLC), GCLC (gene 2729); assay: LTEA_HepaRG_GCLC: Life Technologies and Expression Analysis (LTEA) Assay for Glutamate-cysteine ligase catalytic (GCLC) using HepaRG (AID 2283498)
# In short: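 Differentiated HepaRG cells exposed 48 h in serum-free induction medium, eight-point half-log series topping at 100 uM in 0.5% DMSO, duplicates. GCLC mRNA by qRT-PCR normalized to ACTB, GAPDH and POLR2A, fitted bidirectionally versus DMSO.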
# [12] = read-out: growth arrest and DNA damage 45 (GADD45G), GADD45G (gene 10912); assay: LTEA_HepaRG_GADD45G: Life Technologies and Expression Analysis (LTEA) Assay for growth arrest and DNA damage 45 (GADD45G) using HepaRG (AID 2283499)
# In short: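 Concentration-response in HepaRG: 48 h dosing, 0.5% DMSO, highest level 100 uM. GADD45G expression by qRT-PCR, normalised to endogenous controls; bidirectional fit to DMSO.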
# [13] = read-out: Glutamate-cysteine ligase regulatory (GCLM), GCLM (gene 2730); assay: LTEA_HepaRG_GCLM: Life Technologies and Expression Analysis (LTEA) Assay for Glutamate-cysteine ligase regulatory (GCLM) using HepaRG (AID 2283500)
# In short: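 Differentiated HepaRG cells exposed 48 h in serum-free induction medium to eight half-log concentrations up to 100 uM (0.5% DMSO). GCLM mRNA by TaqMan qRT-PCR, normalized to ACTB, GAPDH and POLR2A; bidirectional fit versus DMSO.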
# [14] = read-out: Glutathione S-transferase M3 (GSTM3), GSTM3 (gene 2947); assay: LTEA_HepaRG_GSTM3: Life Technologies and Expression Analysis (LTEA) Assay for Glutathione S-transferase M3 (GSTM3) using HepaRG (AID 2283501)
# In short: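 Expression of GSTM3 is determined by qRT-PCR in human liver HepaRG cells treated 48 h with an 8-point half-log range from 100 uM in 0.5% DMSO.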
# [15] = read-out: Heat shock 70 kDa protein 1 (HSPA1A), gene 3303; assay: LTEA_HepaRG_HSPA1A: Life Technologies and Expression Analysis (LTEA) Assay for Heat shock 70 kDa protein 1 (HSPA1A) using HepaRG (AID 2283502)
# In short: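 Human HepaRG cells in serum-free induction medium were exposed in duplicate for 48 h to 8 half-log concentrations, highest 100 uM, in 0.5% DMSO. HSPA1A mRNA read by TaqMan qRT-PCR, normalized to ACTB, GAPDH, POLR2A, fitted bidirectionally against DMSO.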
# [16] = read-out: Hypoxia-inducible factor 1-alpha (Homo sapiens) (UniProt Q16665); assay: LTEA_HepaRG_HIF1A: Life Technologies and Expression Analysis (LTEA) Assay for Hypoxia-inducible factor 1 (HIF1A) Trancription factor using HepaRG (AID 2283503)
# In short: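 Differentiated HepaRG cells in serum-free induction medium exposed 48 h, in duplicate, to 8-point half-log series from 100 uM in 0.5% DMSO. HIF1A mRNA measured by TaqMan qRT-PCR, normalized to ACTB/GAPDH/POLR2A, fitted bidirectionally versus DMSO.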
# [17] = read-out: 3-Hydroxy-3-Methylglutaryl-CoA Synthase 2 (HMGCS2), HMGCS2 (gene 3158); assay: LTEA_HepaRG_HMGCS2: Life Technologies and Expression Analysis (LTEA) Assay for 3-Hydroxy-3-Methylglutaryl-CoA Synthase 2 (HMGCS2) using HepaRG (AID 2283504)
# In short: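 This steatosis marker was read as HMGCS2 mRNA change in HepaRG cells treated 48 h with up to 100 uM chemical. Normalisation used housekeeping genes; activity in either direction was fitted relative to 0.5% DMSO vehicle.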
# [18] = read-out: HGF (gene 3082); assay: LTEA_HepaRG_HGF: Life Technologies and Expression Analysis (LTEA) Assay for Hepatocyte Growth Facto (HGF) using HepaRG (AID 2283505)
# In short: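 Using HepaRG monolayers kept in 0.5% DMSO, chemicals were tested in duplicate over eight half-log concentrations from 100 uM for 48 h. Endpoint: HGF mRNA change relative to DMSO, normalized to ACTB/GAPDH/POLR2A.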
# [19] = read-out: Insulin Like Growth Factor 1 (IGF1), IGF1 (gene 3479); assay: LTEA_HepaRG_IGF1: Life Technologies and Expression Analysis (LTEA) Assay for Insulin Like Growth Factor 1 (IGF1) using HepaRG (AID 2283506)
# In short: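 Differentiated HepaRG cells in serum-free induction medium, exposed 48 h in duplicate to 8 half-log concentrations up to 100 uM in 0.5% DMSO. IGF1 mRNA by Fluidigm qRT-PCR, normalised to ACTB, GAPDH and POLR2A.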
# [20] = read-out: Intercellular Adhesion Molecule 1 (ICAM1), ICAM1 (gene 3383); assay: LTEA_HepaRG_ICAM1: Life Technologies and Expression Analysis (LTEA) Assay for Intercellular Adhesion Molecule 1 (ICAM1) using HepaRG (AID 2283507)
# In short: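 Using the human liver line HepaRG, compounds are tested in duplicate over 48 h at concentrations up to 100 uM. Expression is determined by TaqMan qRT-PCR, normalized to endogenous controls, and analysed relative to 0.5% DMSO vehicle.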
# Sequence of Cytochrome P450 3A7 (Homo sapiens) (P24462 whole entry, looked up): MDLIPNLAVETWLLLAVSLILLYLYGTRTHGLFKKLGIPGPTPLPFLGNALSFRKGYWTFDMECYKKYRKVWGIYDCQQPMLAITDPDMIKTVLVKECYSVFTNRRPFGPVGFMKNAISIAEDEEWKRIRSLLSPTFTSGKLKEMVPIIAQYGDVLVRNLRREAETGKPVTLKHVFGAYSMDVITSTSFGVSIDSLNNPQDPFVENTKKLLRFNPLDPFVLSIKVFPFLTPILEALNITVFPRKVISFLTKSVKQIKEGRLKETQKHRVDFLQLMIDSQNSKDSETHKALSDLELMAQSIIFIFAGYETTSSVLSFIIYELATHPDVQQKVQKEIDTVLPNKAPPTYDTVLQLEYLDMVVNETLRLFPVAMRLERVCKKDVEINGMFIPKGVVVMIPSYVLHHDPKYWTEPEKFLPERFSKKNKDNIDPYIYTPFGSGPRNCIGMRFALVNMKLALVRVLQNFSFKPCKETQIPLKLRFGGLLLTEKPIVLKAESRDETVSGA
# Sequence of Hypoxia-inducible factor 1-alpha (Homo sapiens) (Q16665 whole entry, looked up): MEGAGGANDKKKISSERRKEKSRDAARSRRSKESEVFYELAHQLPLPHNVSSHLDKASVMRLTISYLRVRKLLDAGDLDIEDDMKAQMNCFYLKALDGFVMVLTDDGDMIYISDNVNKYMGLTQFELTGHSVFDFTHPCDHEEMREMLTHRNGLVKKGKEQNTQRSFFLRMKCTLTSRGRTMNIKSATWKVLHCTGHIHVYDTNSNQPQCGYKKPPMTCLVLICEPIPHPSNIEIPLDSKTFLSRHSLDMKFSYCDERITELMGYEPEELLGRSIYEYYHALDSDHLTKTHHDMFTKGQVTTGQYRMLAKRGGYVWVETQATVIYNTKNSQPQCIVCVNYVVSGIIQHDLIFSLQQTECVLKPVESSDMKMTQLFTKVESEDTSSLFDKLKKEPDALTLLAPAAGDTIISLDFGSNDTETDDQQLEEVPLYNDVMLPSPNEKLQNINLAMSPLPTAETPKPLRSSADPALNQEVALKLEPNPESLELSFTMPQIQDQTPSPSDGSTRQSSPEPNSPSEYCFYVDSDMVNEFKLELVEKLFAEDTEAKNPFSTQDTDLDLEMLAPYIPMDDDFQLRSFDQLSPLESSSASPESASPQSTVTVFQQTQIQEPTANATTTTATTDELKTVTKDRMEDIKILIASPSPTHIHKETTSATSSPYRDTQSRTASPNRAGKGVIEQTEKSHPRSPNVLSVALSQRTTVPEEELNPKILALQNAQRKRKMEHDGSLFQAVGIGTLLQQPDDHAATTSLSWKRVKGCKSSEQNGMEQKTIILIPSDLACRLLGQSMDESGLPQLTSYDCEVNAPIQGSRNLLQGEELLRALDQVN
smiles,measurement,setting,value
C=C(C)C(N)=O,outcome,[1],inactive
same,outcome,[2],inactive
same,outcome,[3],inactive
same,outcome,[4],inactive
same,outcome,[5],inactive
same,outcome,[6],inactive
same,outcome,[7],inactive
same,outcome,[8],inactive
same,outcome,[9],inactive
same,outcome,[10],inactive
same,outcome,[11],inactive
same,outcome,[12],inactive
same,outcome,[13],inactive
same,outcome,[14],inactive
same,outcome,[15],inactive
same,outcome,[16],inactive
same,outcome,[17],inactive
same,outcome,[18],inactive
same,outcome,[19],inactive
same,outcome,[20],inactive
O=C(c1ccc(OCCN2CCCCC2)cc1)c1c(-c2ccc(O)cc2)sc2cc(O)ccc12,AC50,[1],83.3 µM (active)
same,outcome,[2],inactive
same,AC50,[3],90.9 µM (active)
same,AC50,[4],50 µM (active)
same,outcome,[5],inactive
same,AC50,[6],41.4 µM (active)
same,AC50,[7],50 µM (active)
same,outcome,[8],inactive
same,outcome,[9],inactive
same,AC50,[10],69.1 µM (active)
same,outcome,[11],inactive
same,outcome,[12],inactive
same,outcome,[13],inactive
same,outcome,[14],inactive
same,AC50,[15],88.1 µM (active)
same,AC50,[17],3.14 µM (active)
same,outcome,[18],inactive
same,AC50,[19],78.3 µM (active)
same,AC50,[20],71 µM (active)
COC(=O)c1ccc(C(=O)OC)cc1,outcome,[1],inactive
same,outcome,[2],inactive
same,outcome,[3],inactive
same,outcome,[4],inactive
same,outcome,[5],inactive
same,outcome,[6],inactive
same,outcome,[7],inactive
same,outcome,[8],inactive
same,outcome,[9],inactive
same,outcome,[10],inactive
same,outcome,[11],inactive
same,outcome,[12],inactive
same,outcome,[13],inactive
same,outcome,[14],inactive
same,outcome,[15],inactive
same,outcome,[16],inactive
same,outcome,[17],inactive
same,outcome,[18],inactive
same,outcome,[19],inactive
same,outcome,[20],inactive
